Results from ChEMBL document CHEMBL3988442, “University of Dundee, Small-Polar-MMV Screening Library” (2021).
The whole screen tested about 69,000 compounds, of which about 950 (1.4%) showed an effect of 50% or more. The sample as a whole holds a higher share of strong results than the screen did.

test system: Mycobacterium tuberculosis; assay: Cornell M. t heat shock assay; format: functional, organism-based; parameters: dose or concentration left out as unconfirmed; note: in the data most compounds retested in dose-response had high values

SMILES | Percent Effect [%]
Cc1ncsc1-c1nnc(C2CCCN2C(=O)CCn2cccn2)o1 (centres undefined) | 13.77
Cc1cc(CN2CCC(CNC(=O)c3cnc(C)nc3C)C2)[nH]n1 (centres undefined) | -10.7
Cc1nc(CN2CCOC(Cn3cccn3)C2)no1 (centres undefined) | -15.93
CCOc1ccccc1C(N)CC(C)C (centres undefined) | 6.467
CN(C)[C@@H]1CCN(C(=O)c2ccccn2)[C@H]1Cc1ccncc1 | 0.1149
O=C(c1ccccn1)N1CCc2c(nc(-c3ccncc3)[nH]c2=O)C1 | -10.2
CC(C)(C)n1cc(C(=O)NCCCn2ccnc2)c2cccnc21 | -4.729
Cc1ccc2c(c1)OCCCC2NC1CCN(C)CC1 (centres undefined) | 11.02
Nc1nccc(C2CCCN2CCc2ccccc2)n1 (centres undefined) | 10.92
Cc1nc(C)c(C(C)NCc2cnc(N3CCOCC3)nc2)s1.Cl (centres undefined) | -16.16
Cl.Cn1cc(CN2CCN(CC3(c4ccccc4)CC3)CC2)cn1 | -7.6
CCc1ccc2c(C3CN(CC4CCC4)C3)ncn2c1.O=C(O)C(F)(F)F | 59.23
CCC1(CC)Cc2ccccc2-c2nc(NCCCO)[nH]c(=O)c21 | 0.6588
Cc1noc(C)c1CN1CCCC2(CCN(CC3CCCC3)C2)C1.O=C(O)C(F)(F)F (centres undefined) | -3.039
NCC(=O)N1CCC(c2cncc(Oc3cccnc3)n2)CC1 | -6.248
CC(NC(=O)CCn1c(=O)oc2ccccc21)c1ccccn1 (centres undefined) | -6.717
CC(C)CN1CC[C@H]2OCC[C@@H](C(=O)N3CCCO3)[C@@H]2C1.O=C(O)C(F)(F)F | -22.87
CCC1CN(C(=O)c2ccc(=O)[nH]n2)CCC(=O)N1Cc1ccccc1 (centres undefined) | 3.349
O=C(O)C(F)(F)F.O=C(O)C(F)(F)F.O=C(O)C(F)(F)F.c1ccc(CN2CC[C@@H]3O[C@@H](COCCN4CCCC4)CC[C@@H]32)nc1 | -2.857
O=C(O)C(F)(F)F.O=C(c1cnccn1)N1CCCC2(CCN(c3ccccn3)C2)C1 (centres undefined) | -26.38
O=C(CCc1ccsc1)NCC1CCN(c2ccccc2)C1 (centres undefined) | 105.9
COCCNS(=O)(=O)c1cccc2c1CN(C(=O)c1cnccn1)CC2 | 3.399
CN1Cc2cc(F)ccc2N(CC(O)C(F)(F)F)CCC1=O (centres undefined) | 54.29

SMILES | Percent Effect [%]
CCCc1cc(=O)[nH]c(-c2cccc(CN3CCCCCC3)c2)n1 | -11.64
Cl.NC(CNS(=O)(=O)Cc1cccc2cccnc12)c1ccccc1 (centres undefined) | -15.27
CN(Cc1cccc(F)c1)C(=O)CS(=O)(=O)Cc1c(Cl)cccc1Cl | 25.49
Cc1cccnc1CN1CCOC(Cc2cccc3ccccc23)C1 (centres undefined) | 106.2
CC(C)CN1C(=O)C2(CCN(Cc3ccc(F)cc3)C2)c2ccccc21 (centres undefined) | 17.34
OC(CN(Cc1ccccc1)Cc1ccccn1)c1cccs1 (centres undefined) | 66.35
COc1nccnc1-c1cc(NC2CCNCC2)nc2[nH]ccc12 | -16.125
COc1ccc(-c2nc(CNCCn3cccn3)cs2)cc1 | 106.9
Cc1ccc(C2CCCN2S(=O)(=O)N(C)Cc2cnccn2)o1 (centres undefined) | -5.103
CC(C)c1noc(CS(=O)(=O)CC(=O)NCc2cccs2)n1 | 58.74
CN(C)CCNCCC(Cc1ccccc1)C1CCOC(C)(C)C1.O=C(O)C(=O)O (centres undefined) | -22.2
Cn1cc(CN2CCC[C@]3(C[C@@H](Oc4ccccn4)CO3)C2)cn1.O=C(O)C(F)(F)F.O=C(O)C(F)(F)F | 27.52
COc1cc(N2C[C@@H]3COC[C@]3(COc3ncccc3F)C2)ncn1.O=C(O)C(F)(F)F.O=C(O)C(F)(F)F | -28.64
O=C(COCCc1ccccc1)N1CCCC(n2cccn2)C1 (centres undefined) | 11.3
COc1ccc(CN2Cc3nnn(C)c3C(COCCN(C)C)C2)cc1.O=C(O)C(F)(F)F.O=C(O)C(F)(F)F (centres undefined) | -24.51
COc1cc(C(=O)Nc2cn[nH]c2)ccc1C | -19.45
c1ccc(CN(Cc2cccc3cnccc23)CC2CCCO2)nc1 (centres undefined) | 13.24
Cc1nc2[nH]cnc(NCCN3CCOCC3)c-2n1 | -1.565
CCn1c(CN(C)C)nnc1C1CCN(c2nccc(NC)n2)CC1 | -31.54
CCC(CN1CCOCC1)n1cncc1-c1ccc2c(c1)CCCN2C.Cl (centres undefined) | 16.42
COc1ccc(Cn2c(C3CCNCC3)cc3cccnc32)cc1.Cl | 2.964
CC1CCN(c2cncc(CCC3CCCN3)n2)CC1.Cl (centres undefined) | -9.936
CNC(=O)c1cccc(CNC(C)c2ccc(F)cc2N(C)C)c1 (centres undefined) | 101.5

SMILES | Percent Effect [%]
CN(C)CCN1C(=O)C2(CCN(CC3CC3)CC2)c2ccccc21.O=C(O)C(F)(F)F.O=C(O)C(F)(F)F | 2.693
Cc1ccccc1CN1CCCC1c1cncc(Nc2nncs2)n1 (centres undefined) | 103.1
CC(C)(C)c1ccc(OCC(=O)O)c(CN2C[C@H]3C[C@H](O)C[C@H]3C2)c1 | -6.021
Cc1cc(CN2CCCC2c2noc(C3CC3)n2)c2ccccc2n1 (centres undefined) | 31.64
CC(=O)N1N=C(c2ccncc2)OC1C(=O)N(C)CCc1ccccc1 (centres undefined) | 106
Cc1ccc(N2N=C(C(N)=O)S(=O)(=O)c3cccnc32)cc1 | 105.6
Cc1ccccc1N1CCN(c2cc(N(C)C)ncn2)C(C)C1 (centres undefined) | 21.52
Cc1ccc(NC(=O)C(C)N2CCCN(c3nccs3)CC2)c(C)c1 (centres undefined) | 58.85
Cl.Clc1ccc(-c2ccc(C3CNCCO3)nc2)cc1 (centres undefined) | 2.375
CN(Cc1ccncc1)C1COC2(CCN(Cc3cccs3)CC2)C1.O=C(O)C(F)(F)F.O=C(O)C(F)(F)F.O=C(O)C(F)(F)F (centres undefined) | 10.37
I.c1ccc(Sc2ccc3c(c2)OCO3)c(CNC2=NCCN2)c1 | 5.756
COc1ncccc1CN1C[C@H]2C[C@@H](C(=O)NCC3CC3)N(C)[C@H]2C1.O=C(O)C(F)(F)F.O=C(O)C(F)(F)F.O=C(O)C(F)(F)F | -0.5017
CS(=O)(=O)CCC(=O)Nc1nccn1Cc1ccccc1Cl | 51.39
Cc1cnn(CCNCc2csc(-c3cccs3)n2)c1 | 25.75
CCCn1cc(-c2cc(-c3cc(CC)n[nH]3)c(C#N)c(N)n2)c(C)n1 | 41.25
Cc1ccc(N2CC[C@@H]3[C@@H]2CCN3Cc2ccsc2)nn1.O=C(O)C(F)(F)F.O=C(O)C(F)(F)F | -10.53
Cn1cc(CN2Cc3c(cnn3C)C(COCC3CC3)C2)cn1.O=C(O)C(F)(F)F.O=C(O)C(F)(F)F (centres undefined) | -38.19
C=C/C=c1\c(=C/C)oc2c(NCc3ccccc3)ncnc12 | -0.4342
Cc1noc(C)c1CN1CCO[C@H]2CN(Cc3cncn3C)C[C@H]21.O=C(O)C(F)(F)F.O=C(O)C(F)(F)F | -21.37
CCOCC1CN(C(=O)c2cc(C)oc2C)Cc2c1cnn2C.O=C(O)C(F)(F)F (centres undefined) | 38.21
CNC(=O)c1cc2c(nc1NCC1CC1)CCN(CC1CC1)CC2.O=C(O)C(F)(F)F.O=C(O)C(F)(F)F | -24.38
CN1CCN(S(=O)(=O)c2ccccc2)Cc2cccnc21.O=C(O)C(F)(F)F | 19.11
OC(CN(Cc1ccccc1)Cc1cscn1)c1cccs1 (centres undefined) | 5.463

SMILES | Percent Effect [%]
Cc1nc(Cc2ccc(F)cc2)cc(C2COCCN2)n1.Cl (centres undefined) | 12.05
CCc1[nH]c2c(CNc3nc(C)cc(NC)n3)cc(C)cc2c1C | 100.6
O=C(c1csc2nc(-c3ccc(Cl)cc3)cn12)N1CCCC(CO)C1 (centres undefined) | 17.74
Cc1nc(C)n(CC2CCCN(CC(=O)Nc3nnc(C)s3)C2)n1 (centres undefined) | -28.96
Cc1cccc(CN2C[C@@H]3CN(C(=O)c4cnccn4)C[C@@H]3C2=O)n1.O=C(O)C(F)(F)F | -21.43
CC(C)Oc1ncnc2c1CCN(Cc1cccs1)CC2 | 17.98
Cc1nc(C)n(CC2CCCN(c3ncnc4sccc34)C2)n1 (centres undefined) | 24.39
Cn1ccnc1CN1CCC2(CC(=O)N(c3cncnc3)C2)C1.O=C(O)C(F)(F)F (centres undefined) | 8.638
CNC(=O)[C@@H]1C[C@H]2CN(Cc3ccco3)C[C@H]2N1C.O=C(O)C(F)(F)F.O=C(O)C(F)(F)F | -19.75
Cc1nsc(NCCNS(=O)(=O)c2ccccc2)n1 | -4.682
O=C(N[C@@H]1CN(Cc2c[nH]nc2-c2ccccc2)C[C@H]1O)c1cc[nH]n1 | 1.707
Cc1cnc(CNc2c(F)cccc2-n2cccn2)o1 | 105
Cc1c(C2CCCN(C(=O)c3ccncc3)C2)n2c(nc1=O)CCC2.Cl (centres undefined) | -13.79
Cc1cccc2nc(CN3CCCC3Cn3cncn3)cn12 (centres undefined) | -15.33
CCN1Cc2cc(OC)ccc2N(CC(C)(C)O)CCC1=O | -11.62
O=C(O)C(F)(F)F.O=C(O)C(F)(F)F.c1cncc(-c2ccc3c(c2)CCC32CCN(Cc3ccco3)CC2)c1 | 104
O=C(O)C1(Oc2cccc(F)c2)CCN(C2CCOCC2)CC1 | 1.505
CC(C)OCCCN(Cc1cnn(C)c1)Cc1ccccn1.O=C(O)CC(O)(CC(=O)O)C(=O)O | -10.12
COc1ccc(CN2CCC3(CC2)CCN(CCN(C)C)C3=O)cc1.O=C(O)C(F)(F)F.O=C(O)C(F)(F)F | -10.28
CCn1ncc2c1CCCC2NCc1ccc(C)s1 (centres undefined) | 16.54
